Here are results for 52 compounds from PubChem BioAssay AID686979 (National Center for Advancing Translational Sciences (NCATS), 2013).

Where “and” joins values, the source holds several entries; their conditions need not be identical. Equal entries are not always repeated. The campaign covered roughly 420,000 compounds. About 50,000 (12%) were called active. Inconclusive results (about 26%) are left out. Shown is part of a subset that was picked to be rich in actives. A number with no mark means an inactive call. Calls follow the shape of the dose curve; as a rule, active = well fitted inhibition curve with a large enough effect; inconclusive = small, poorly fitted or top-dose-only effect; inactive = flat fitted curve, though single readings scatter.
% is scaled to controls: 0 for no effect and ±100 for the full control effect; potency is read from the fitted curve at half-maximal effect.

A short description of the test: qHTS for Inhibitors of human tyrosyl-DNA phosphodiesterase 1 (TDP1): qHTS in cells in presence of CPT. Also: nearly all actives have a fitted effect of over 55% in size. The following applies: chicken DT40 Tdp1-/-;hTDP1 cells + 20 nM CPT, ATP luminescence, 48 h; series mostly up to 46.2 µM; activity change, negative = growth inhibition: at the top concentration. The essentials: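 Chicken DT40 Tdp1-/- cells complemented with human TDP1, 400 cells/well, exposed to compounds plus 20 nM camptothecin for at least 48 h at 37 C; viability read as ATP content by CellTiter-Glo luminescence.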
Background: In qHTS, concentration-response curves come from the screen itself.
Turning to `CSCCNC(=O)c1ccc2nc(Cc3ccccc3F)oc2c1`, the “activity change, negative = growth inhibition” value is 1.45%.
On the same count and under the same terms, the result for `NC(=O)c1c(NC(=O)c2ccccc2)sc2c1CCCC2` reads -16.3%.
For the compound `Cc1ccc(Cl)cc1NC(=O)c1ccccn1`, the “activity change, negative = growth inhibition” value is -18.9%.
The same measure, in the same setting: the result for `O=C(CSc1nc(-c2ccco2)cc(C(F)(F)F)n1)NCc1cccs1` reads -9.45%.
Same read-out and setting: the same measure for `Cc1cccc(OCC(O)CN2CCN(S(=O)(=O)c3ccc(C)cc3C)CC2)c1` (configuration not stated): -21.3%.
Still for that read-out and setting: the same measure for `Cc1ccc(Cl)c(NC(=O)CN(C)CC(=O)Nc2ccc(F)c(F)c2F)c1Cl`: -27.2%; for `NS(=O)(=O)c1ccc(NC(=O)CSc2nnc3c(n2)[nH]c2ccccc23)cc1`: -21.2%.
With `COc1cc(/C=C/C(=O)O)cc(S(=O)(=O)Nc2ccccc2SC)c1OC`, the “activity change, negative = growth inhibition” value is 1.85%.
The same measure, in the same setting: the result for `CCC(C)N1CC(=O)N2Cc3[nH]c4ccccc4c3C[C@H]2C1=O` (some centres not stated) reads -2.41%.
Turning to `CC1(C(=O)OCC(=O)Nc2ncc(Cl)cc2Cl)CC1(Cl)Cl` (configuration not stated), the “activity change, negative = growth inhibition” value was 2.88%.
Still for that read-out and setting: the same measure for `O=C(NC1CCCCC1)C1CC(=O)N(CCc2ccccc2)C1` (configuration not stated): -5.56%.
With `Cc1cc(NS(=O)(=O)c2ccc(NC(=O)C(C)Oc3cccc(C)c3C)cc2)nc(C)n1` (configuration not stated), the “activity change, negative = growth inhibition” value was 7.99%.
On the same count and under the same terms, the result for `COc1ccc(C(=O)OCC(=O)N2CC(=O)Nc3ccccc32)cc1Br` reads -8.62%; that for `CN(c1ccccc1)S(=O)(=O)c1ccc2[nH]c(=O)[nH]c2c1`, -4.05%.
For `COc1ccc(OCCC(=O)c2ccc(OC)cc2)cc1`, the Potency is 2.59 µM (active).
Take `Cc1ccccc1NC(=O)CSc1ccc2nnc(-c3ccccn3)n2n1`: the “activity change, negative = growth inhibition” value was -15.4%.
On to `Cc1cccc(NC(=S)NCCc2ccc(Cl)cc2)c1C`, for which the Potency was 18.4 µM (active).
For `O=C1c2ccccc2C(=O)c2c1cccc2N1CCN(C/C=C/c2ccccc2)CC1`, the “activity change, negative = growth inhibition” value is -28.2%.
Still for that read-out and setting: the same measure for `CCCc1cc(=O)[nH]c(SCC(=O)N2C(C)CCCC2C)n1` (configuration not stated): 6.83%.
The same measure, in the same setting: the same measure for `COc1ccnc(Oc2ccccc2)c1-c1ncn[nH]1`: 1.93%; for `COc1ccc(C2=CC(c3cccc(OC)c3)n3nnnc3N2)cc1` (configuration not stated): 0.872%.
In the case of `O=C(CCc1ccccc1)Nc1cccc(-c2nnc(-c3ccco3)o2)c1`, the Potency is 25.9 µM (active).
For the compound `CCOC(=O)N1CCc2c(sc3c2C(=O)NC(c2ccccc2F)N3)C1` (configuration not stated), the Potency was 20.6 µM (active).
Take `Cc1cccc2c1N(CCOc1ccccc1)C(=O)C2=O`: the Potency is 2.06 µM (active).
Regarding `CCOC(=O)CSc1nc2c(c(=O)n(Cc3ccccc3Cl)c(=O)n2C)n1C`, the “activity change, negative = growth inhibition” value is -1.36%.
Still for that read-out and setting: the same measure for `CN(C)C(=O)Cn1c(=O)n(S(=O)(=O)c2ccccc2)c2ccccc21`: 33.8%.
On the same count and under the same terms, the same measure for `Cc1ccc(C(=O)N/C(=C\c2cn(S(=O)(=O)N(C)C)c3ccccc23)C(=O)N2CCCC2)cc1`: -15.4%.
Still for that read-out and setting: the same measure for `O=C(NCCO)c1cccc(-c2cccc3nccn23)c1`: 8.69%; for `Cc1ccc(NC(=O)COC(=O)CN2CCSC2=O)cc1F`: -12.5%.
On to `COc1cc2nc(N3CCCN(C)CC3)nc(NC(C)C)c2cc1OC`, for which the Potency was 12.6 µM (active).
As to `CC(CN1CCOCC1)OC(=O)c1ccc(Cl)cc1Cl` (configuration not stated), the “activity change, negative = growth inhibition” value was 5.64%.
Same read-out and setting: the result for `Clc1nc(NC2CCCC2)nc(N2CCOCC2)n1` reads 0.37%.
Consider `O=C(CN1C(=O)NC2(CCCCCC2)C1=O)NCc1cccs1`, for which the “activity change, negative = growth inhibition” value was -0.308%.
For `CC(C)(C)c1cc(=O)n2c(nc3ccccc32)[nH]1`, the “activity change, negative = growth inhibition” value was -28.4%.
On the same count and under the same terms, the result for `Cc1cc(NC(=O)CN2C(=O)NC(C)(CCc3ccccc3)C2=O)no1` (configuration not stated) reads 12.3%; that for `CCOc1ccc(N(CC(=O)NCCc2ccc(OC)cc2)S(C)(=O)=O)cc1`, 8.24%; that for `COc1cccc(OC)c1C(=O)N1CCN(Cc2ccccc2F)CC1`, -3.78%.
Still for that read-out and setting: the same measure for `CCC(C)(C)NC(=O)CN(C(=O)C(=O)Nc1ccc2c(c1)OCCO2)C(C)(C)CC`: -19.8%.
As for `O=C(O)CCC(=O)N(Cc1ccccc1)Cc1ccccc1`, the “activity change, negative = growth inhibition” value is -9%.
`Fc1ccc(CN2CCc3nc(Nc4ccccc4)ncc3C2)cc1F`: the Potency is 11.6 µM (active).
For the compound `C#CCOCCOCCOCCNc1nc(N2CCN(C(=O)CCCCCCCCCCNC(=O)[C@H](CCCCN)n3cc(C)nn3)CC2)nc(N2CCN(C(=O)CCCCCCCCCCNC(=O)[C@H](CO)n3cc(CCCSC)nn3)CC2)n1`, the Potency was 14.6 µM (active).
On to `NS(=O)(=O)c1cccc(NC(=O)COC(=O)c2cc([N+](=O)[O-])ccc2N2CCCC2)c1`, for which the “activity change, negative = growth inhibition” value is -4.21%.
As for `Cc1oc2c(c1C(=O)N1CCOCC1)C(=O)c1ccccc1C2=O`, the Potency was 2.59 µM (active).
Regarding `CCc1nccn1CCC(=O)N1CCCC(N2CCN(c3ccccc3F)CC2)C1` (configuration not stated), the “activity change, negative = growth inhibition” value is -6.03%.
As to `Cc1nc2cc(NCc3cccs3)ccc2n1C`, the “activity change, negative = growth inhibition” value was -4.67%.
Still for that read-out and setting: the same measure for `CC1=C(C(=O)N2CCOCC2)CC(CC(=O)NCc2cccc3ccccc23)C(=O)N1CCC1=CCCCC1` (configuration not stated): -11.8%.
On to `CCN(CC(=O)Nc1ccc(NC(C)=O)cc1)C(=O)C1CC(=O)N(c2ccc3c(c2)OCCO3)C1` (configuration not stated), for which the “activity change, negative = growth inhibition” value was -1.1%.
For the compound `CCN(CC)CCCC(C)n1c2nc(=O)[nH]c(=O)c-2nc2cc(Cl)ccc21` (configuration not stated), the Potency is 8.2 µM (active).
The same measure, in the same setting: the result for `Cc1c(NC(=O)C(C)OC(=O)c2c3c(nc4ccccc24)CCC(C)C3)c(=O)n(-c2ccccc2)n1C` (configuration not stated) reads 13 µM (active).
Consider `Nc1nc(SCc2cccc(Br)c2)n[nH]1`, for which the “activity change, negative = growth inhibition” value was -13.6%.
For `Cc1nn(Cc2ccc(F)cc2)c(C)c1NC(=O)c1noc2c1CCc1ccccc1-2`, the Potency was 25.9 µM (active) and 4.61 µM (active).
On to `COc1cccc(COC(=O)C2CCN(S(=O)(=O)c3ccc(Cl)cc3)CC2)c1OC`, for which the “activity change, negative = growth inhibition” value is -13.8%.
